# In all, about 8,300 sequences were measured (“log2 fold change of degron read counts, EGFP-low vs EGFP+ sorted cells (limma voom), compound-induced degradation”: median about -1.1, highest 2% from about 3.2 on). The entries come from a sample that favours the highest values as a whole.
# T1: CRBN, Q96SW2
# T1 chain: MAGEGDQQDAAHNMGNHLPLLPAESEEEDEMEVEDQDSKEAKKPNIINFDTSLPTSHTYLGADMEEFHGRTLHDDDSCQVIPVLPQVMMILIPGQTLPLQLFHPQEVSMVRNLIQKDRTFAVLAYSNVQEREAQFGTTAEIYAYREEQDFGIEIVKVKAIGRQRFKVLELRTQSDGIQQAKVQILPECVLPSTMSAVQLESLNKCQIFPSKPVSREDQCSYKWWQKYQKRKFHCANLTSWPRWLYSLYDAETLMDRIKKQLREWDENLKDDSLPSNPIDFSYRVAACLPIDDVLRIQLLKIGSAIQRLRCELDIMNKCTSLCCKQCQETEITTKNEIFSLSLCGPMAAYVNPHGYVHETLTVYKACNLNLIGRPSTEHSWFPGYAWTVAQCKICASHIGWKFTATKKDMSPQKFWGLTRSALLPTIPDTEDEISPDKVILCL
# Molecular target: T1, CRBN, Q96SW2
# Experiment: log2 fold change of degron read counts, EGFP-low vs EGFP+ sorted cells (limma voom), compound-induced degradation; higher = more compound-induced degradation of the degron-EGFP fusion; degrons are variants of IKZF1/3 zinc finger 2; compound dose not given here
# Details: Jurkat, 18 h
# [1] = compound: compound 19 (5-tert-butyl-thalidomide)
# [2] = compound: compound 22 (5-morpholino-thalidomide)
# [3] = compound: compound 33 (diphenyl IMiD analogue)
# 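Also: pooled lentiviral library of zinc finger degron-EGFP fusions in mCherry-positive Jurkat cells, FACS-sorted after compound exposure, with degron abundance counted by next-generation sequencing.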
sequence,measurement,setting,value
"LHCNQCGFWCTQKGNLLRHIKL [46L_47H_49N_50Q_52G_53F_54W_55C_67L_, Q9UKT9]",log2 fold change of degron read counts,[1],-0.827
same,log2 fold change of degron read counts,[2],-1.3
same,log2 fold change of degron read counts,[3],-1.08
same,log2 fold change of degron read counts,compound: thalidomide,-0.88
"FRCPICGHHFTQKGNLLRHIKL [46F_47R_49P_50I_52G_53H_54H_55F_67L_, Q9UKT9]",log2 fold change of degron read counts,[1],-2.39
same,log2 fold change of degron read counts,[2],-2.52
same,log2 fold change of degron read counts,[3],-1.52
same,log2 fold change of degron read counts,compound: thalidomide,-1.56
"FFCEICGANFTQKGNLLRHIKL [46F_47F_49E_50I_52G_53A_54N_55F_67L_, Q9UKT9]",log2 fold change of degron read counts,[1],3.08
same,log2 fold change of degron read counts,[2],3.63
same,log2 fold change of degron read counts,[3],1.75
same,log2 fold change of degron read counts,compound: thalidomide,1.6
"FYCEICGANFTQKGNLLRHIKL [46F_47Y_49E_50I_52G_53A_54N_55F_67L_, Q9UKT9]",log2 fold change of degron read counts,[1],3.74
same,log2 fold change of degron read counts,[2],3.68
same,log2 fold change of degron read counts,[3],2.63
same,log2 fold change of degron read counts,compound: thalidomide,1.54
"FSCEICGANFTQKGNLLRHIKL [46F_47S_49E_50I_52G_53A_54N_55F_67L_, Q9UKT9]",log2 fold change of degron read counts,[1],2.11
same,log2 fold change of degron read counts,[2],1.59
same,log2 fold change of degron read counts,[3],1.31
same,log2 fold change of degron read counts,compound: thalidomide,0.441
"FKCEICGANFTQKGNLLRHIKL [46F_47K_49E_50I_52G_53A_54N_55F_67L_, Q9UKT9]",log2 fold change of degron read counts,[1],-1.06
same,log2 fold change of degron read counts,[2],-1.95
same,log2 fold change of degron read counts,[3],-2.41
same,log2 fold change of degron read counts,compound: thalidomide,-0.806
"FTCEICGANFTQKGNLLRHIKL [46F_47T_49E_50I_52G_53A_54N_55F_67L_, Q9UKT9]",log2 fold change of degron read counts,[1],0.227
same,log2 fold change of degron read counts,[2],1.78
same,log2 fold change of degron read counts,[3],1.46
same,log2 fold change of degron read counts,compound: thalidomide,2.43
"FGCEICGANFTQKGNLLRHIKL [46F_47G_49E_50I_52G_53A_54N_55F_67L_, Q9UKT9]",log2 fold change of degron read counts,[1],1.01
same,log2 fold change of degron read counts,[2],0.765
same,log2 fold change of degron read counts,[3],1.12
same,log2 fold change of degron read counts,compound: thalidomide,0.771
"FWCEICGANFTQKGNLLRHIKL [46F_47W_49E_50I_52G_53A_54N_55F_67L_, Q9UKT9]",log2 fold change of degron read counts,[1],3.41
same,log2 fold change of degron read counts,[2],3.78
same,log2 fold change of degron read counts,[3],2.28
same,log2 fold change of degron read counts,compound: thalidomide,1.57
"FLCEICGANFTQKGNLLRHIKL [46F_47L_49E_50I_52G_53A_54N_55F_67L_, Q9UKT9]",log2 fold change of degron read counts,[1],0.58
same,log2 fold change of degron read counts,[2],-0.667
same,log2 fold change of degron read counts,[3],1.21
same,log2 fold change of degron read counts,compound: thalidomide,1.75
"FECEICGANFTQKGNLLRHIKL [46F_47E_49E_50I_52G_53A_54N_55F_67L_, Q9UKT9]",log2 fold change of degron read counts,[1],0.0673
same,log2 fold change of degron read counts,[2],-1.05
same,log2 fold change of degron read counts,[3],2.35
same,log2 fold change of degron read counts,compound: thalidomide,2.43
"FQCEICGANFTQKGNLLRHIKL [46F_47Q_49E_50I_52G_53A_54N_55F_67L_, Q9UKT9]",log2 fold change of degron read counts,[1],0.735
same,log2 fold change of degron read counts,[2],1.47
same,log2 fold change of degron read counts,[3],1.94
same,log2 fold change of degron read counts,compound: thalidomide,3.59
"FNCEICGANFTQKGNLLRHIKL [46F_47N_49E_50I_52G_53A_54N_55F_67L_, Q9UKT9]",log2 fold change of degron read counts,[1],2.42
same,log2 fold change of degron read counts,[2],0.457
same,log2 fold change of degron read counts,[3],-0.158
same,log2 fold change of degron read counts,compound: thalidomide,-0.463
"FACEICGANFTQKGNLLRHIKL [46F_47A_49E_50I_52G_53A_54N_55F_67L_, Q9UKT9]",log2 fold change of degron read counts,[1],2.93
same,log2 fold change of degron read counts,[2],1.89
same,log2 fold change of degron read counts,[3],1.07
same,log2 fold change of degron read counts,compound: thalidomide,0.575
"FCCEQCGAMFTQKGNLLRHIKL [46F_47C_49E_50Q_52G_53A_54M_55F_67L_, Q9UKT9]",log2 fold change of degron read counts,[1],-1.3
same,log2 fold change of degron read counts,[2],-2.03
same,log2 fold change of degron read counts,[3],-0.276
same,log2 fold change of degron read counts,compound: thalidomide,-1.41
"FHCNVCGARFTQKGNLLRHIKL [46F_47H_49N_50V_52G_53A_54R_55F_67L_, Q9UKT9]",log2 fold change of degron read counts,[1],0.139
same,log2 fold change of degron read counts,[2],-0.199
same,log2 fold change of degron read counts,[3],-0.986
same,log2 fold change of degron read counts,compound: thalidomide,-1.05
"LNCPICGFLCTQKGNLLRHIKL [46L_47N_49P_50I_52G_53F_54L_55C_67L_, Q9UKT9]",log2 fold change of degron read counts,[1],-0.106
same,log2 fold change of degron read counts,[2],0.152
same,log2 fold change of degron read counts,[3],0.208
same,log2 fold change of degron read counts,compound: thalidomide,0.391
"FQCSVCGHDFTQKGNLLRHIKL [46F_47Q_49S_50V_52G_53H_54D_55F_67L_, Q9UKT9]",log2 fold change of degron read counts,[1],-3.43
same,log2 fold change of degron read counts,[2],-3.8
same,log2 fold change of degron read counts,[3],-3.18
same,log2 fold change of degron read counts,compound: thalidomide,-3.17
"FICNQCGHFFTQKGNLLRHIKL [46F_47I_49N_50Q_52G_53H_54F_55F_67L_, Q9UKT9]",log2 fold change of degron read counts,[1],-2.52
same,log2 fold change of degron read counts,[2],-2.59
same,log2 fold change of degron read counts,[3],-2.06
same,log2 fold change of degron read counts,compound: thalidomide,-2.52
"FKCEICGHFFTQKGNLLRHIKL [46F_47K_49E_50I_52G_53H_54F_55F_67L_, Q9UKT9]",log2 fold change of degron read counts,[1],-2.55
same,log2 fold change of degron read counts,[2],-2.68
same,log2 fold change of degron read counts,[3],-2.97
same,log2 fold change of degron read counts,compound: thalidomide,-2.85
"FQCNVCGACFTQKGNLLRHIKL [46F_47Q_49N_50V_52G_53A_54C_55F_67L_, Q9UKT9]",log2 fold change of degron read counts,[1],-1.23
same,log2 fold change of degron read counts,[2],0.797
same,log2 fold change of degron read counts,[3],0.868
same,log2 fold change of degron read counts,compound: thalidomide,3.21
"LVCPICGFKCTQKGNLLRHIKL [46L_47V_49P_50I_52G_53F_54K_55C_67L_, Q9UKT9]",log2 fold change of degron read counts,[1],0.655
same,log2 fold change of degron read counts,[2],2.13
same,log2 fold change of degron read counts,[3],0.489
same,log2 fold change of degron read counts,compound: thalidomide,2.78
"LFCPICGFKCTQKGNLLRHIKL [46L_47F_49P_50I_52G_53F_54K_55C_67L_, Q9UKT9]",log2 fold change of degron read counts,[1],2.81
same,log2 fold change of degron read counts,[2],2.98
same,log2 fold change of degron read counts,[3],1.2
same,log2 fold change of degron read counts,compound: thalidomide,1.42
"LECPICGFKCTQKGNLLRHIKL [46L_47E_49P_50I_52G_53F_54K_55C_67L_, Q9UKT9]",log2 fold change of degron read counts,[1],0.756
same,log2 fold change of degron read counts,[2],-0.257
same,log2 fold change of degron read counts,[3],0.961
same,log2 fold change of degron read counts,compound: thalidomide,3.26
"LRCPICGFKCTQKGNLLRHIKL [46L_47R_49P_50I_52G_53F_54K_55C_67L_, Q9UKT9]",log2 fold change of degron read counts,[1],-0.023
same,log2 fold change of degron read counts,[2],-0.151
same,log2 fold change of degron read counts,[3],0.993
same,log2 fold change of degron read counts,compound: thalidomide,1.4
"LHCPICGFKCTQKGNLLRHIKL [46L_47H_49P_50I_52G_53F_54K_55C_67L_, Q9UKT9]",log2 fold change of degron read counts,[1],2.19
same,log2 fold change of degron read counts,[2],2.18
same,log2 fold change of degron read counts,[3],1.15
same,log2 fold change of degron read counts,compound: thalidomide,1.4
"LQCPICGFKCTQKGNLLRHIKL [46L_47Q_49P_50I_52G_53F_54K_55C_67L_, Q9UKT9]",log2 fold change of degron read counts,[1],0.793
same,log2 fold change of degron read counts,[2],2.43
same,log2 fold change of degron read counts,[3],0.554
same,log2 fold change of degron read counts,compound: thalidomide,3.4
"LGCPICGFKCTQKGNLLRHIKL [46L_47G_49P_50I_52G_53F_54K_55C_67L_, Q9UKT9]",log2 fold change of degron read counts,[1],3.67
same,log2 fold change of degron read counts,[2],1.98
same,log2 fold change of degron read counts,[3],-0.000486
same,log2 fold change of degron read counts,compound: thalidomide,1.27
"LDCPICGFKCTQKGNLLRHIKL [46L_47D_49P_50I_52G_53F_54K_55C_67L_, Q9UKT9]",log2 fold change of degron read counts,[1],0.605
same,log2 fold change of degron read counts,[2],0.0419
same,log2 fold change of degron read counts,[3],-0.53
same,log2 fold change of degron read counts,compound: thalidomide,2.02
"LSCPICGFKCTQKGNLLRHIKL [46L_47S_49P_50I_52G_53F_54K_55C_67L_, Q9UKT9]",log2 fold change of degron read counts,[1],2.15
same,log2 fold change of degron read counts,[2],1.87
same,log2 fold change of degron read counts,[3],0.118
same,log2 fold change of degron read counts,compound: thalidomide,1.77

# Reference: the supplement of paper PMC12645437, “Orthogonal IMiD-Degron Pairs Induce Selective Protein Degradation in Cells” (ACS Chemical Biology, 2025)
